# Test results as given in PMC7826789 (International Journal of Molecular Sciences, 2021).
# Assays:
# Conditions in all cases: Compound Concentration (nM):1000
# CSNK2A2 = tested on: CSNK2A2
# CTK = tested on: T1, CTK
# T1 construct: gene MATK
# DAPK1 = tested on: DAPK1
# DAPK2 = tested on: DAPK2
# DAPK3 = tested on: DAPK3
# DCAMKL1 = tested on: T2, DCAMKL1
# T2 construct: gene DCLK1
# DCAMKL2 = tested on: T3, DCAMKL2
# T3 construct: gene DCLK2
# DCAMKL3 = tested on: T4, DCAMKL3
# T4 construct: gene DCLK3
# DDR1 = tested on: DDR1
# DDR2 = tested on: DDR2
# DLK = tested on: T5, DLK
# T5 construct: gene MAP3K12
# DMPK2 = tested on: T6, DMPK2
# T6 construct: gene CDC42BPG
# DMPK = tested on: DMPK
# DRAK1 = tested on: T7, DRAK1
# T7 construct: gene STK17A
# DRAK2 = tested on: T8, DRAK2
# T8 construct: gene STK17B
# DYRK1A = tested on: DYRK1A
# DYRK1B = tested on: DYRK1B
# DYRK2 = tested on: DYRK2
# EGFR(E746-A750del) = tested on: EGFR(E746-A750del)
# EGFR(G719C) = tested on: EGFR(G719C)
# 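Further: KINOMEscan scanMAX binding as percent activity remaining versus control; lower means stronger binding.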
Structure (SMILES),Percent Control (CSNK2A2) [%],Percent Control (CTK) [%],Percent Control (DAPK1) [%],Percent Control (DAPK2) [%],Percent Control (DAPK3) [%],Percent Control (DCAMKL1) [%],Percent Control (DCAMKL2) [%],Percent Control (DCAMKL3) [%],Percent Control (DDR1) [%],Percent Control (DDR2) [%],Percent Control (DLK) [%],Percent Control (DMPK2) [%],Percent Control (DMPK) [%],Percent Control (DRAK1) [%],Percent Control (DRAK2) [%],Percent Control (DYRK1A) [%],Percent Control (DYRK1B) [%],Percent Control (DYRK2) [%],Percent Control (EGFR(E746-A750del)) [%],Percent Control (EGFR(G719C)) [%]
COC(=O)Nc1nc2ccc(Oc3ccc(NC(=O)Nc4cc(C(F)(F)F)ccc4F)cc3)cc2s1.Cl [GW693917A],68,91,95,100,100,95,86,100,0,5.8,64,73,100,100,99,82,100,62,88,98
COc1ccc(COc2ccc(Cc3cnc(N)nc3N)cc2OC)cc1 [GW632580X],70,94,94,91,91,94,78,100,78,100,97,100,100,100,100,88,100,81,100,85
Nc1ncnc2occ(-c3ccc(NC(=O)Nc4cc(C(F)(F)F)ccc4F)cc3)c12 [GW770249X],93,70,100,100,98,78,76,100,0,1.3,90,96,100,100,96,100,100,86,91,89
NS(=O)(=O)c1ccc(N/N=C2\C(=O)Nc3ccc(-c4cnco4)cc32)cc1 [GW276655],7,78,60,70,56,78,87,100,100,100,100,94,72,60,36,2.5,79,4,100,83
CC1=C(C(=O)Nc2ccc3[nH]ncc3c2)C(c2ccc3ccccc3c2)CC(=O)N1 (centres unmarked) [GSK270822A],80,54,95,100,100,90,74,94,79,90,68,94,100,95,84,92,83,66,100,53
Cl.O=C(Nc1ccc(Oc2ccc3[nH]c(NC(=O)c4ccccc4)nc3c2)cc1)Nc1cc(C(F)(F)F)ccc1F [GW709042A],72,100,100,100,100,92,96,100,0,16,77,86,100,100,100,100,100,97,94,71
COc1ccccc1-c1cc(/C=C2\C(=O)Nc3ncc(Br)cc32)cc(Br)c1O [GW442130X],72,99,100,88,88,100,100,89,92,100,100,100,100,85,100,59,68,95,100,100
COc1cc2ncnc(Nc3ccc4c(cnn4Cc4ccccc4)c3)c2cc1OC.Cl [GW282449A],100,84,100,100,100,100,100,100,91,100,87,100,100,100,100,100,97,87,6.7,0
COc1cc2ncn(-c3cc(O[C@H](C)c4ccccc4Cl)c(C(N)=O)s3)c2cc1OC [GSK237701A],34,78,55,81,79,77,100,100,100,74,59,91,100,100,89,92,100,68,85,64
COc1ccc2[nH]c3c4[nH]c5ccc(OC)cc5c4c4c(c3c2c1)C(=O)NC4=O [GW296115X],56,93,22,4.9,4.8,90,90,19,77,72,77,84,56,0.4,2.2,48,79,50,20,64
O=C(Nc1n[nH]c2nc(-c3ccc(O)cc3)c(Br)cc12)C1CC1 [SB-725317],85,100,55,34,34,89,100,3.5,98,100,100,100,23,100,95,24,7.4,6.6,91,100
Cl.O=C(Nc1ccc(Oc2ccc3[nH]c(NC(=O)c4ccco4)nc3c2)cc1)Nc1cc(C(F)(F)F)ccc1F [GW683134A],91,100,100,83,89,87,100,82,0,5.1,86,82,100,100,100,100,93,83,92,100
COc1cc(/C=N/Nc2ncnc3[nH]ncc23)ccc1O [GW578748X],7.7,97,78,75,48,68,100,68,100,100,71,100,100,7,9.9,12,69,2.5,90,52
O=C1Nc2ccc(C(=O)c3ccco3)cc2C1=Cc1cc(Cl)c(O)c(Cl)c1 [GW406108X],19,92,22,9.2,10,80,94,100,100,93,42,100,100,80,32,0.4,1.9,41,86,73
COc1cccc(-n2ncc3c(N/N=C/c4ccncc4)ncnc32)c1 [GW784752X],2.9,99,100,94,93,86,100,71,100,100,82,100,100,73,87,18,95,17,75,90
CCn1c(-c2nonc2N)nc2c(C#CC(C)(C)O)nc(OCCNC)cc21.Cl [GSK949675],97,100,100,100,100,100,100,66,100,100,86,100,100,100,100,70,100,87,97,100
Cl.c1ccc(Cc2nc3ccc(Nc4ncnc5ccccc45)cc3[nH]2)cc1 [GR269666A],100,100,100,99,96,90,100,100,100,100,83,100,100,68,100,100,100,73,70,0
CN1CCN(C(=O)c2ccc(NC(=O)Nc3ccc(N(C)c4ccnc(Nc5ccc(CS(C)(=O)=O)cc5)n4)cc3)cc2)CC1.Cl [GW830263A],63,100,95,100,100,97,79,100,0,0,30,64,100,100,100,62,91,75,87,95
COc1cc(C=NNc2ncnc3c2cnn3-c2ccccc2)ccc1O [GW513184X],5.6,100,100,100,100,90,100,100,100,100,96,100,100,83,71,53,66,28,26,58
NS(=O)(=O)c1ccc(Nc2ncc(-c3ccccc3)o2)cc1 [GW572399X],53,100,100,100,100,83,100,100,100,100,81,100,100,85,100,92,81,57,98,100
C[C@@H](Oc1cc(-n2cnc3ccc(OC4CCN(C)CC4)cc32)sc1C(N)=O)c1ccccc1Cl [GSK579289A],8.4,100,29,49,28,70,83,89,92,90,78,100,80,100,93,100,100,49,92,81
Cl.O=S1CCN(Cc2ccc(-c3ccc4ncnc(Nc5ccc(OCc6ccccc6)c(F)c5)c4c3)o2)CC1 [GW576924A],100,100,100,100,100,89,100,100,100,100,90,100,100,100,100,100,100,91,14,0
